Screens: PubChem, National Center for Advancing Translational Sciences (NCATS)
HCMV antiviral: human cytomegalovirus inhibition; AID 1259415; activity change, negative = inhibition, % at 57.5 µM; 410,000 compounds, 4.5% hits; HFF cells, HCMV-luciferase reporter, 72 h; stronger effect = lower value; in the data active = activity change below about -60%; inconclusive = no clear call, values can overlap the other calls; inactive = above about -39%
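Compounds were evaluated in HFFs infected with an HCMV luciferase reporter virus (MOI 1 PFU/cell). Luciferase in lysates collected 72 h post infection served as the replication measure.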
FMDV inh: foot and mouth disease virus antiviral activity; FMDV antiviral cell-based qHTS; Potency, µM (top dose mostly 57.9 µM), inactives show at the top dose activity change, negative = inhibition, actives largely listed as inhibitors; 410,000 compounds, 1.2% hits; AID 1159524; calls by dose curve; tested in HEK293T cells; also: read-out not given here; potency is read from the fitted curve at half-maximal effect; nearly all actives have a fitted effect of over 45% in size
MARV entry inh: Marburg virus entry inhibition; 300,000 compounds, 1.8% hits; Marburg virus pseudotyped entry inhibition, cell reporter; AID 540276; Potency, µM (doses to about 37.8 µM), inactives show at the top dose activity change, negative = inhibition, actives largely listed as inhibitors; calls by dose curve; tested in HEK293 cells; also: potency is read from the fitted curve at half-maximal effect
Vaccinia mCherry: vaccinia inhibition (mCherry reporter). Vaccinia virus mCherry reporter infection, fluorescence. Potency, µM (top dose mostly 36.5 µM), inactives show top-dose activity change, negative = inhibition, usual class: inhibitors. 310,000 compounds, 0.63% hits; calls by dose curve; tested in A549 cells; also: potency is read from the fitted curve at half-maximal effect; nearly all actives have a fitted effect of over 35% in size
LASV entry inh: Lassa virus entry inhibition | Potency, µM (highest dose often 37.9 µM), for inactives: at the top dose activity change, negative = inhibition, usual class: inhibitors | Lassa virus pseudotype entry inhibition, cell reporter | 300,000 compounds, 1.2% hits; calls by dose curve; tested in HEK293 cells; also: potency is read from the fitted curve at half-maximal effect; nearly all actives have a fitted effect of over 50% in size
Vaccinia Venus: inhibitors of vaccinia virus (Venus reporter) | 330,000 compounds, 0.46% hits | AID 720580 | Vaccinia virus Venus reporter expression, fluorescence | Potency, µM (highest dose often 36.5 µM), without a hit: at the highest dose activity change, negative = inhibition, actives largely listed as inhibitors; calls by dose curve; tested in A549 cells; also: potency is read from the fitted curve at half-maximal effect; nearly all actives have a fitted effect of over 30% in size
* hit, by the source's call; i = inactive; ? = inconclusive; . = no result shown; ! = not confirmed by another sample; [ ] = another dose, or the depositor's remark. In the library only some 6.5% were active in any assay of this set; here they are far more common. % is scaled to controls: 0 for no effect and ±100 for the full control effect.

SMILES	HCMV antiviral	FMDV inh	MARV entry inh	Vaccinia mCherry	LASV entry inh	Vaccinia Venus
CCc1ccccc1NC(=O)CN(C)C(=O)Cn1ncc(Cl)c(Cl)c1=O	-99*	35µM*	?	?	?	?
CN(C)S(=O)(=O)c1cc(NC(=O)CSc2nn(-c3ccc(Cl)cc3)c(=S)s2)ccc1Cl	-85*	?	?	?	?	?
CCn1nc(C(=O)NCC(c2cccs2)N2CCOCC2)c2ccccc2c1=O (centres undefined)	-28	0%	-9%	-11%	?	-20%
COc1cc2nc(N3CCCN(C)CC3)nc(NC3CCNCC3)c2cc1OC	.	.	.	-3%	.	-13%
N#C/C(=C\c1ccc(Oc2ccc(C(F)(F)F)cc2[N+](=O)[O-])cc1)c1nc2ccccc2[nH]1	-33	25µM*	?	.	?	-16%
COCCn1c(C)cc(C(=O)COC(=O)c2ccccc2Br)c1C	-82*	35µM*	.	-10%	.	-9%
O=C(CN(c1ccccc1)S(=O)(=O)c1ccccc1)Nc1ccccc1C(=O)NCc1ccco1	-62*	-12%	?	-20%	?	-12%
COc1cccc(CC(=O)Nc2ccc(S(=O)(=O)N3CCCCC3)cc2)c1	-6	15%	10µM*	-28%	?	-10%
CCOC(=O)N1CCN(C(=O)COC(=O)c2ccc(N(C)C)cc2)CC1	-26	-11%	22%	-7%	2.5µM*	0%
S=C(Nc1cc(Cl)cc(Cl)c1)NC1CCN(Cc2ccccc2)CC1	-100*	-17%	.	.	.	.
CCn1c(/C=C/c2ccccc2)nc2ccccc2c1=O	-61*	-24%	.	.	.	.
O=Cc1cn(Cc2cccc(F)c2)c2ccccc12	2	?	?	i	?	-17%
Cc1ccccc1N1C(=O)NC(=O)/C(=C/c2ccc(N3CCOCC3)o2)C1=O	26	-6%	?	-19%	0%	10%
CC(=O)c1cccc(NC(=O)c2ccc(Cl)c(S(=O)(=O)N3CCOCC3)c2)c1	48	?	.	-8%	0%[46.1 µM]	-9%
COc1ccccc1CNC(=O)Cc1csc(NC(=O)Nc2ccccc2OC)n1	-4	-27%	?	-10%	?	-23%
O=C1CCc2cc(S(=O)(=O)NCCC(=O)N3CCN(c4cccc(Cl)c4)CC3)ccc2N1	?	16µM*	-8%	.	?	.
O=C(CN1N=C(C(F)(F)F)CC1(O)c1ccc([N+](=O)[O-])cc1)c1ccccc1 (centres undefined)	10	-5%	-8%	.	4%	.
CCc1nc2cc(C(=O)N(C)CC3CCCN(C)C3)cc(NC(=O)c3ccccc3OC)c2n1C (centres undefined)	.	-6%	.	-10%	.	-8%
c1cc2c(cn1)cnc1cscc12	-63*	13%	-4%	.	6%	.
CCNC(=O)c1c(NC(=O)c2cc(=O)c3ccc(C)c(C)c3o2)sc2c1CCCC2	-8	-1%	-5%[46.1 µM]	-12%	?	-3%
COc1cccc(Cn2cc(C(=O)c3ccc(Cl)cc3)c(=O)c3ccccc32)c1	-35	-22%	?	-12%	?	-17%
CN(C(=O)c1ccc2c(c1)N(Cc1cccc(Cl)c1)C(=O)c1ccccc1S2(=O)=O)C1CCCCC1	-79*	-4%	.	-3%	10µM*	-2%
CC(C)(C)c1cc(C(=O)CCN2CCOCC2)cc(C(C)(C)C)c1O	-77*	-15%	-1%	11µM*	-2%	?
CCN(CC)c1ccc(/C=C2\NC(=O)NC2=O)cc1	6	2%	-13%	-24%	-4%	-15%
COC(=O)c1cc(NC(=O)CN(c2cccc(OC)c2)S(=O)(=O)c2ccccc2)ccc1Cl	?	?	16µM*	?	10µM*	?
SMILES	HCMV antiviral	FMDV inh	MARV entry inh	Vaccinia mCherry	LASV entry inh	Vaccinia Venus
CCCNC(=O)CNC(=O)c1ccccc1OCC(=O)Nc1ccc(Br)cc1	.	.	.	-11%	.	-14%
CC1CCc2c(sc(NC(=O)CSc3nnc(-c4ccccc4)o3)c2C#N)C1 (centres undefined)	61	-19%	?	-20%	?	-4%
CCOc1ccccc1N(CC(=O)Nc1cc(OC)ccc1OC)S(=O)(=O)c1ccccc1	-102*	-15%	.	.	.	.
CCOC(=O)c1ccc(Nc2ncnc3ccc(C)cc23)cc1	-11	-18%	?	.	-17%	-12%
COc1ccc(OC)c(C(=O)Nc2c(O)ccc3ccccc23)c1	31	19%	6%	13µM*	?	?
Cc1ccc(Cl)cc1N1CCN(C(c2cccnc2)c2nnnn2C2CCCCC2)CC1 (centres undefined)	-39	.	15µM*!	31%	?	52%
Cc1cc(C(=O)N/N=C2\CC(=O)CC(C)(C)C2)c(C)n1-c1ccc(F)cc1	-64*	0%	-14%	i	6%	-14%
CCC(=O)Nc1cccc(C(=O)c2ccccc2)c1	-18	.	18%	-29%	-14%	-19%
COC(=O)c1c(C(=O)OC)c(-c2ccc(C)cc2)n2c1CCC2	-33	-6%	-7%	.	-23%	.
COc1cccc(NC(=O)Nc2ccc3c(c2)nc(C)n3C)c1	45	-40%	?	-15%	?	-25%
C=CCN1c2ccccc2[C@]23CCC(=O)N(CC4CC4)C2=NC(C(=O)OC)=C(C(=O)OC)[C@H]13	.	.	19%[14.2 µM]	.	.	.
O=C(CCCCn1c(=O)c2ccccc2n(CC(=O)Nc2cccc(F)c2)c1=O)NCc1ccccc1Cl	13	?	?	-18%	-13%[46.1 µM]	-6%
CCN(CCCNC(=O)c1cc2c(=O)[nH]c3ccc(C)cc3c2s1)Cc1ccccc1	-106*	?	11µM*	?	?	?
O=C(c1cccc([N+](=O)[O-])c1)N1CCN(c2cccc(Cl)c2)CC1	6	?	-7%	i	?	-28%
O=C(Cc1cccnc1)N1CC(=O)N2[C@@H](CO)[C@H](c3ccc(Br)cc3)[C@@H]2C1	-8	.	.	.	.	.
O=C1NC2C(O)C(O)C(O)C(O)C2c2cc3c(c(O)c21)OCO3 (centres undefined)	-98*	?	?	2.2µM*	0.14µM*	0.28µM*
CCCCCc1cc(=O)oc2c(C(CCN3CCCCC3)c3cc(OC)c(OC)c(OC)c3)c(OC)cc(OC)c12 (centres undefined)	-11	?	.	?	.	16µM*
CC1(C)N=C(N)N=C(N)N1c1cccc(C#N)c1	-77*	-13%	?	2µM*	2.5µM*	4.5µM*
O=C(NCCC1=CCCCC1)c1coc(=O)c(Br)c1	-103*	-25%	5%	i	-12%	-12%
COc1ccc(NC(=O)Cn2nnc(C(=O)NCc3ccccc3)c2N)c(OC)c1	-13	?	8.2µM*	.	?	.
CC(=O)c1c(N2CCN(C(=O)c3ccco3)CC2)nc(=S)n(-c2ccccc2)c1C	-4	0%	-9%	i	14%	-16%
COc1ccc(-c2nc3scc(CCNS(=O)(=O)c4cccs4)n3n2)cc1	?	6%	.	-9%	-18%[46.1 µM]	-12%
